Measurements from PubChem BioAssay (NCI).
The panel holds about 83,000 compounds, 20% with a hit somewhere; the sample as a whole holds those more often.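 Single-dose data. Exposure time 48 hours. Values below 10 considered active.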 The source made the active and inactive calls.

Key:
Test in all cases: NCI-60 one-dose screen, 48 h (100 = growth as untreated, 0 = no growth, -100 = all killed)
SK-MEL-2 melanoma = conditions: 10 µM unless noted
EKVX NSCLC = conditions: 10 µM unless noted
SN12C renal = conditions: 10 µM unless noted
UO-31 renal = conditions: 10 µM unless noted
TK-10 renal = conditions: 10 µM unless noted
ACHN renal = conditions: 10 µM unless noted
CAKI-1 renal = conditions: 10 µM unless noted
A498 renal = conditions: 10 µM
HL-60(TB) leukemia = conditions: 10 µM unless noted
CCRF-CEM leukemia = conditions: 10 µM unless noted
MOLT-4 leukemia = conditions: 10 µM unless noted
SR leukemia = conditions: 10 µM unless noted
RPMI-8226 leukemia = conditions: 10 µM unless noted
OVCAR-8 ovarian = conditions: 10 µM unless noted
OVCAR-5 ovarian = conditions: 10 µM unless noted
OVCAR-4 ovarian = conditions: 10 µM unless noted
SK-OV-3 ovarian = conditions: 10 µM unless noted
IGROV1 ovarian = conditions: 10 µM unless noted
OVCAR-3 ovarian = conditions: 10 µM unless noted
HS 578T breast = conditions: 10 µM unless noted

Measured: growth

COc1ccc(O)c(CNC(=O)CN2CCCC2=O)c1
inactive: SK-MEL-2 melanoma 103% | EKVX NSCLC 100% | SN12C renal 97.6% | UO-31 renal 98.7% | TK-10 renal 105% | ACHN renal 99.7% | CAKI-1 renal 97.4% | A498 renal 93.6% | HL-60(TB) leukemia 142% | CCRF-CEM leukemia 26.4% | MOLT-4 leukemia 101% | SR leukemia 98.5% | RPMI-8226 leukemia 99.4% | OVCAR-8 ovarian 106% | OVCAR-5 ovarian 95.1% | OVCAR-4 ovarian 103% | SK-OV-3 ovarian 112% | IGROV1 ovarian 104% | OVCAR-3 ovarian 103% | HS 578T breast 94%

COc1cc(/C=N/C2=C(C#N)C(c3ccco3)c3c(c4cc(C)ccc4oc3=O)O2)cc(OC)c1OC (configuration not stated)
inactive: SK-MEL-2 melanoma 94.1% | EKVX NSCLC 95.1% | SN12C renal 99.5% | UO-31 renal 67.9% | TK-10 renal 109% | ACHN renal 90.1% | CAKI-1 renal 85.8% | A498 renal 86.6% | HL-60(TB) leukemia 96.1% | CCRF-CEM leukemia 96.5% | MOLT-4 leukemia 106% | SR leukemia 74.8% | RPMI-8226 leukemia 101% | OVCAR-8 ovarian 101% | OVCAR-5 ovarian 105% | OVCAR-4 ovarian 97.6% | SK-OV-3 ovarian 92.6% | IGROV1 ovarian 83.1% | OVCAR-3 ovarian 91.4% | HS 578T breast 64.3%

O=C(O)c1c(Cl)n(Cc2ccc(O)cc2)c2ccc(O)cc12
inactive: SK-MEL-2 melanoma 81.6% | EKVX NSCLC 112% | SN12C renal 102% | UO-31 renal 61.1% | TK-10 renal 137% | ACHN renal 112% | CAKI-1 renal 95.2% | A498 renal 107% | HL-60(TB) leukemia 101% | CCRF-CEM leukemia 81.6% | MOLT-4 leukemia 109% | SR leukemia 106% | RPMI-8226 leukemia 70.9% | OVCAR-8 ovarian 103% | OVCAR-5 ovarian 92.4% | OVCAR-4 ovarian 104% | SK-OV-3 ovarian 115% | IGROV1 ovarian 63.4% | OVCAR-3 ovarian 93.9% | HS 578T breast 102%

CC12CCC(O)CC1=CCC1C2CCC2(C)C(O)CCC12 (configuration not stated)
inactive: SK-MEL-2 melanoma 110% | EKVX NSCLC 71.9% | SN12C renal 105% | UO-31 renal 98.5% | TK-10 renal 105% | ACHN renal 107% | CAKI-1 renal 93.2% | A498 renal 81.1% | HL-60(TB) leukemia 115% | CCRF-CEM leukemia 94.9% | MOLT-4 leukemia 114% | SR leukemia 106% | RPMI-8226 leukemia 94.6% | OVCAR-8 ovarian 112% | OVCAR-5 ovarian 97.3% | OVCAR-4 ovarian 110% | SK-OV-3 ovarian 118% | IGROV1 ovarian 113% | OVCAR-3 ovarian 104% | HS 578T breast 105%

O=C(CC1(O)C(=O)N(Cc2ccccc2)c2ccccc21)c1ccc(C(=O)NCC2CCC3(CC2)OOC2(CCCCC2)OO3)cc1 (configuration not stated)
inactive: OVCAR-5 ovarian 21% | SK-OV-3 ovarian 54.3%
active: SK-MEL-2 melanoma 6.18% | EKVX NSCLC -63.3% | SN12C renal -60.9% | UO-31 renal -81.2% | TK-10 renal -93.2% | ACHN renal -87.7% | CAKI-1 renal -90.4% | A498 renal -88.7% | HL-60(TB) leukemia -67.4% | CCRF-CEM leukemia -41.2% | MOLT-4 leukemia -49.9% | SR leukemia -49.3% | RPMI-8226 leukemia -26.7% | OVCAR-8 ovarian -14.8% | OVCAR-4 ovarian -36.6% | IGROV1 ovarian -41.8% | OVCAR-3 ovarian -82.4% | HS 578T breast -6.26%

CCCCCCCC(=O)OCC(=O)[C@]1(O)Cc2c(O)c3c(c(O)c2[C@@H](OC2CC(N)C(O)C(C)O2)C1)C(=O)c1c(OC)cccc1C3=O (some centres not stated)
active: SK-MEL-2 melanoma -48.3% | EKVX NSCLC -57.9% | SN12C renal -69.4% | UO-31 renal -83.2% | TK-10 renal -44.5% | ACHN renal -82.9% | CAKI-1 renal -47.9% | A498 renal -87.6% | HL-60(TB) leukemia -92.4% | CCRF-CEM leukemia -90.3% | MOLT-4 leukemia -93.1% | SR leukemia -67.1% | RPMI-8226 leukemia -73.6% | OVCAR-8 ovarian -95% | OVCAR-5 ovarian -73.9% | OVCAR-4 ovarian -72.1% | SK-OV-3 ovarian -58.5% | IGROV1 ovarian -66.8% | OVCAR-3 ovarian -100% | HS 578T breast -59.3%

Cc1sc2c(c1C)C(c1ccc(Cl)cc1)=N[C@@H](CC(=O)OC(C)(C)C)c1nnc(C)n1-2
inactive: SK-MEL-2 melanoma 48.8% | EKVX NSCLC 42.2% | SN12C renal 49.5% | UO-31 renal 13.4% | TK-10 renal 22.5% | ACHN renal 31.1% | CAKI-1 renal 21.6% | CCRF-CEM leukemia 38.7% | MOLT-4 leukemia 48.3% | SR leukemia 19.2% | RPMI-8226 leukemia 23.5% | OVCAR-8 ovarian 53% | OVCAR-5 ovarian 45.4% | OVCAR-4 ovarian 42.6% | SK-OV-3 ovarian 39.3% | IGROV1 ovarian 31.4% | OVCAR-3 ovarian 20%
active: A498 renal -11.8% | HL-60(TB) leukemia 4.3% | HS 578T breast -4.04%

O=C(Nc1ccncc1F)c1cn(CC2CC2)c2ccccc12
inactive: SK-MEL-2 melanoma 98.8% | EKVX NSCLC 89.2% | SN12C renal 102% | UO-31 renal 93.9% | TK-10 renal 103% | ACHN renal 108% | CAKI-1 renal 98.2% | A498 renal 91% | HL-60(TB) leukemia 100% | CCRF-CEM leukemia 102% | MOLT-4 leukemia 101% | SR leukemia 116% | RPMI-8226 leukemia 91.9% | OVCAR-8 ovarian 101% | OVCAR-5 ovarian 113% | OVCAR-4 ovarian 97.7% | SK-OV-3 ovarian 105% | IGROV1 ovarian 109% | OVCAR-3 ovarian 110% | HS 578T breast 98.7%

CC(=O)O[C@H]1C(=O)[C@@]2(C)[C@H]([C@H](OC(=O)c3ccccc3)[C@]3(O)C[C@H](OC(=O)[C@H](OC(=O)OCC4COC(C)(C)O4)[C@@H](NC(=O)c4ccccc4)c4ccccc4)C(C)=C1C3(C)C)[C@]1(OC(C)=O)CO[C@@H]1C[C@@H]2O (some centres not stated)
inactive: SK-MEL-2 melanoma 54.2% | EKVX NSCLC 70.8% | SN12C renal 51.7% | UO-31 renal 71.3% | TK-10 renal 79.6% | ACHN renal 66.5% | CAKI-1 renal 37.5% | A498 renal 47.1% | HL-60(TB) leukemia 12.8% | CCRF-CEM leukemia 31.3% | MOLT-4 leukemia 35.8% | SR leukemia 35.7% | RPMI-8226 leukemia 13% | OVCAR-8 ovarian 39.3% | OVCAR-5 ovarian 20.8% | OVCAR-4 ovarian 79% | SK-OV-3 ovarian 48.5% | IGROV1 ovarian 35.3% | HS 578T breast 30.5%

Cc1c(C)c([N+](=O)[O-])c(C)c(C)c1[N+](=O)[O-]
inactive: SK-MEL-2 melanoma 90.8% | EKVX NSCLC 98.7% | SN12C renal 111% | UO-31 renal 106% | TK-10 renal 107% | ACHN renal 106% | CAKI-1 renal 91.3% | A498 renal 94.3% | HL-60(TB) leukemia 109% | CCRF-CEM leukemia 99.1% | MOLT-4 leukemia 100% | SR leukemia 93% | RPMI-8226 leukemia 106% | OVCAR-8 ovarian 95.7% | OVCAR-5 ovarian 93.8% | OVCAR-4 ovarian 98.2% | SK-OV-3 ovarian 117% | OVCAR-3 ovarian 118% | HS 578T breast 118%

COc1cc(C=C2c3ccccc3C(=O)c3ccccc32)ccc1OCCCCOc1cc2c(cc1OC)C(=O)N1CCCC1C=N2 (configuration not stated)
active: SK-MEL-2 melanoma -79.6% | EKVX NSCLC -49.8% | SN12C renal -68.6% | UO-31 renal -96% | TK-10 renal -70.2% | ACHN renal -62.8% | CAKI-1 renal -75.5% | A498 renal -78.6% | HL-60(TB) leukemia -21.3% | CCRF-CEM leukemia -24% | MOLT-4 leukemia -53.2% | SR leukemia -84.7% | RPMI-8226 leukemia -10% | OVCAR-8 ovarian -30.4% | OVCAR-5 ovarian -61.3% | OVCAR-4 ovarian -41.1% | SK-OV-3 ovarian -52.4% | IGROV1 ovarian -85% | OVCAR-3 ovarian -75.2% | HS 578T breast -25.9%

Fc1c[c-]c(-c2ccccn2)c(F)c1.[CH3-].[Pt+2].c1ccc([PH+](c2ccccc2)c2ccccn2)cc1
active: SK-MEL-2 melanoma -34.1% | EKVX NSCLC 4.9% | SN12C renal 3.34% | UO-31 renal -71.9% | TK-10 renal -1.18% | ACHN renal -80.4% | CAKI-1 renal -56.2% | A498 renal -21% | HL-60(TB) leukemia -6.41% | CCRF-CEM leukemia 9.35% | MOLT-4 leukemia 8.87% | SR leukemia -2.4% | RPMI-8226 leukemia -8.21% | OVCAR-5 ovarian -48.1% | OVCAR-4 ovarian -2.32% | SK-OV-3 ovarian 5.32% | IGROV1 ovarian -12% | OVCAR-3 ovarian -22.2% | HS 578T breast -1.24%
inactive: OVCAR-8 ovarian 10.3%

C/C(=C\c1cc(C(F)(F)F)nn1CCNC(=O)OC(C)(C)C)[C@@H]1C[C@@H]2O[C@]2(C)CCC[C@H](C)[C@H](O)[C@@H](C)C(=O)C(C)(C)[C@@H](O)CC(=O)O1
inactive: SK-MEL-2 melanoma 75.1% | EKVX NSCLC 65% | SN12C renal 87% | UO-31 renal 49.5% | TK-10 renal 69.2% | ACHN renal 74.6% | CAKI-1 renal 47.1% | A498 renal 49.3% | HL-60(TB) leukemia 14.1% | CCRF-CEM leukemia 67.2% | MOLT-4 leukemia 25.1% | SR leukemia 28.1% | RPMI-8226 leukemia 22.9% | OVCAR-8 ovarian 61.8% | OVCAR-5 ovarian 68.7% | OVCAR-4 ovarian 71.4% | SK-OV-3 ovarian 86.3% | IGROV1 ovarian 49.2% | OVCAR-3 ovarian 30.8% | HS 578T breast 61.3%

CN1C(=O)C(=Cc2cn(Cc3ccccc3)c3ccccc23)C(=O)N(C)C1=O
active: TK-10 renal 4.63% | A498 renal -83.1% | OVCAR-5 ovarian -6.96%
inactive: SK-MEL-2 melanoma 81.5% | EKVX NSCLC 82.1% | SN12C renal 103% | UO-31 renal 54.3% | ACHN renal 84.5% | CAKI-1 renal 60.4% | HL-60(TB) leukemia 64.4% | CCRF-CEM leukemia 92% | MOLT-4 leukemia 96.8% | SR leukemia 68.6% | RPMI-8226 leukemia 35.9% | OVCAR-8 ovarian 90.5% | OVCAR-4 ovarian 49.8% | SK-OV-3 ovarian 51.8% | OVCAR-3 ovarian 71.2% | HS 578T breast 86.8%

C[C@@H]1CCC2[C@@H](C)[C@H](OC(=O)CCC(=O)NCCNC(=O)Cc3cc(=O)oc4cc(N(C)C)ccc34)O[C@@H]3O[C@]4(C)CC[C@@H]1C23OO4 (some centres not stated)
active: HL-60(TB) leukemia -38.8% | SR leukemia -16.8%
inactive: SK-MEL-2 melanoma 40.7% | EKVX NSCLC 35.3% | SN12C renal 32.2% | UO-31 renal 13% | TK-10 renal 20% | ACHN renal 40.3% | CAKI-1 renal 44.1% | A498 renal 64.9% | CCRF-CEM leukemia 23% | MOLT-4 leukemia 31.3% | RPMI-8226 leukemia 15.1% | OVCAR-8 ovarian 23.8% | OVCAR-5 ovarian 49% | OVCAR-4 ovarian 49.1% | SK-OV-3 ovarian 92.3% | IGROV1 ovarian 55% | OVCAR-3 ovarian 37.7% | HS 578T breast 49.5%
